Results on 40 molecules are retold here after PubChem BioAssay (Tox21).

Records with an inconclusive call do not appear. The source made the active and inactive calls. Calls follow the shape of the full dose curve.
% is scaled to controls: 0 for no effect and ±100 for the full control effect.

This experiment can be described thus: p53 small molecule agonists, cell-based qHTS assay with human liver microsomes (AID 1963577).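 Also: p53 response element beta-lactamase reporter cells with liver microsomes plus NADPH.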 To be noted: HCT-116 p53RE-bla with human liver microsomes, ratio, 16 h; series mostly up to 66 µM; activation: at the top concentration. An excerpt:
National Center for Advancing Translational Sciences [NCATS]
Division of Preclinical Innovation [DPI]
U.S. Environmental Protection Agency [EPA]
National Institutes of Environmental Health Sciences [NIEHS]
National Toxicology Program [NTP]
U.S. Food and Drug Administration [FDA]
p53, a tumor suppressor protein, is activated following cellular insult, including DNA damage and other cellular stresses. The activation of p53 regulates cell fate by inducing DNA repair, cell cycle arrest, apoptosis, or cellular senescence. The activation of p53, therefore, is a good indicator of DNA damage and other cellular stresses. […] The activation of the reporter gene under culture conditions can be detected by fluorescence intensity.
Tox21 Assay Protocol Summary:
The p53RE-bla cells were dispensed at 4,000cells/3ul/well in 1536-well black-clear bottom plates. After the assay plates were incubated at 37 C, 5% CO2 incubator for 5 hours, 23 nL of compounds dissolved in DMSO, positive controls or DMSO only was transferred to the assay plate. Following compound addition, 3 uL of human liver microsomes (XenoTech, Kansas City, KS) at final concentration of 0.5 mg/mL and 1uL of Beta-Nicotinamide adenine dinucleotide 2-phosphate (NADPH) at final concentration of 0.5 mg/mL were transferred to the assay plate. The plates were incubated at 37 C for 16 hours. 1 uL of LiveBLAzer detection mixture was added to each well and the plates were incubated at room temperature in the dark for 2 h.
On to `CCOC(=O)c1ccc(I)cc1`, for which the “activation” value is 0.124% (inactive). For `C=CCN1CCc2nc(N)sc2CC1`, the “activation” value was -1.02% [at 30.3 µM] (inactive). `OC[C@@H](O)C(O)[C@@H](O)CO` (stereo not given in full): the “activation” value was 2.02% (inactive).

On to `O=C1C=CCCC1`, for which the “activation” value is 0.651% (inactive).

With `O=C1CCCc2c(O)cccc21`, the “activation” value was -0.772% [at 30.3 µM] (inactive).

Turning to `OC1CCC(C2CCCCC2)CC1` (stereo not given), the “activation” value is 2.94% (inactive). Take `CN(C)CCOC1=Cc2ccccc2Sc2ccc(Cl)cc21`: the “activation” value was 1.42% [at 30.3 µM] (inactive). For `C=CCCCC`, the “activation” value is -1.62% (inactive).

As for `Cc1ccc(CCn2c3c(c4cc(Cl)ccc42)CN(C)CC3)cn1`, the “activation” value was -0.571% [at 30.3 µM] (inactive).

As to `CC(=O)O[C@@H]1CC2CCC1(C)C2(C)C` (stereo not given in full), the “activation” value is 4.75% (inactive). With `C/C=C/C=C/COC(=O)C(C)C`, the “activation” value is -6.81% (inactive). To `Nc1ccc(F)c([N+](=O)[O-])c1` belongs -1.37% (inactive); to `CCOc1ccccc1O`, 1.49% (inactive); to `CC(C)(C)NC[C@H](O)COc1cccc2c1CCCC2=O`, -6.25% [at 30.3 µM] (inactive). On to `COCCO`, for which the “activation” value is -0.475% (inactive). For `O=C(O)CCN(C1(C(=O)NO)CCCC1)S(=O)(=O)c1ccc(Oc2ccc(F)cc2)cc1`, the “activation” value was -0.372% (inactive). Regarding `Cc1ccsc1C(=CCCN1CCC[C@@H](C(=O)O)C1)c1sccc1C`, the “activation” value is -0.388% [at 30.3 µM] (inactive). As to `OCCCO`, the “activation” value is 0.227% (inactive). Consider `Clc1ccnc(Cl)n1`, for which the “activation” value was -16% (inactive). As to `OCCN(CCO)CCN(CCO)CCO`, the “activation” value was 1.93% (inactive). On to `OCCCc1cccnc1`, for which the “activation” value was -0.302% (inactive). To `CCC1NC(=O)c2cc(S(N)(=O)=O)c(Cl)cc2N1` (stereo not given) belongs 0.741% [at 30.3 µM] (inactive); to `Cc1cccc(C)c1OCC(=O)N[C@@H](Cc1ccccc1)[C@@H](O)C[C@H](Cc1ccccc1)NC(=O)[C@H](C(C)C)N1CCCNC1=O`, -15% [at 30.3 µM] (inactive); to `COC(=O)c1ccc(NC(C)=O)cc1OC`, 0.42% [at 30.3 µM] (inactive). As for `COC(=O)c1cc(C(=O)OC)cc(S(=O)(=O)O)c1`, the “activation” value is -1.93% (inactive). Consider `COc1c(C)c2c(c(O)c1C/C=C(\C)CCC(=O)O)C(=O)OC2`, for which the “activation” value is -1.77% [at 30.3 µM] (inactive). Take `O=c1[nH]ncc2ccccc12`: the “activation” value is 2.34% (inactive).

On to `O=C(NCC1CN(c2ccc(N3CCOCC3=O)cc2)C(=O)O1)c1ccc(Cl)s1` (stereo not given), for which the “activation” value is -7.36% [at 30.3 µM] (inactive). The same measure for `CN1C(C)(C)CCCC1(C)C`: 3.5% [at 30.3 µM] (inactive); for `O=S(O)O`: 4.55% [at 13.5 µM] (inactive). In the case of `Cc1cc2c(OCC(CNC(C)(C)C)OC(=O)c3ccccc3)cccc2[nH]1` (stereo not given), the “activation” value is -3.13% [at 30.3 µM] (inactive). In the case of `CC(=O)Nc1ccc(S(N)(=O)=O)cc1`, the “activation” value is 8.76% (inactive). With `CCC(O)C(C)(C)C` (stereo not given), the “activation” value is 2.39% (inactive). Consider `CCC(=O)Oc1ccc2c(c1)CC[C@@H]1[C@@H]2CC[C@@]2(C)[C@H]1C[C@@H](OC(=O)CC)[C@@H]2OC(=O)CC`, for which the “activation” value was 3.58% [at 30.3 µM] (inactive). To `CCOC(=O)CC(C)O` (stereo not given) belongs 0.201% (inactive).

For `CN1CCN(C2=Nc3ccccc3Sc3ccc(Cl)cc32)CC1`, the “activation” value is -0.298% [at 30.3 µM] (inactive). As for `CCS(=O)(=O)CCn1c([N+](=O)[O-])cnc1C`, the “activation” value was -0.789% [at 30.3 µM] (inactive). As for `CC(Oc1cc(Cl)ccc1Cl)C(=O)O` (stereo not given), the “activation” value is -4.39% (inactive). In the case of `C/C=C(/C(=C/C)c1ccc(O)cc1)c1ccc(O)cc1`, the “activation” value is -3.82% [at 30.3 µM] (inactive). The same measure for `O=C(C1CCCCC1)N1CC(=O)N2CCCc3ccccc3C2C1` (stereo not given): 1.09% [at 30.3 µM] (inactive).
